These results are taken from PubChem BioAssay AID1259421 (Broad Institute, 2018).

Where “and” joins values, the source holds several entries; their conditions need not be identical. Identical values can stand only once. In all, about 6,400 compounds went through this assay and about 610 (9.5%) were called active. The sample holds actives, similar compounds and a random draw of the others, so the mix is not that of the screen. Rule as the data show it: active = activity change below about -70%; inconclusive = no clear call, values can overlap the other calls; inactive = above that. More than one record can exist for a structure, and the calls need not agree.

This test in a line: T. gondii ME49Luc in HeLa cells, luciferase assay, 72 h, no IFN-y (AID 1259421). The following applies: stronger effect = lower value, concentration not given here.
Turning to `O=C(O)Cc1csc(-c2ccc(Cl)cc2)n1`, the activity change, negative = inhibition was 15.8% (inactive).

`COC(=O)[C@H]1[C@H]2C[C@@H]3c4[nH]c5ccccc5c4CCN3C[C@H]2C[C@@H](OC(=O)c2cc(OC)c(OC)c(OC)c2)[C@@H]1OC`: the activity change, negative = inhibition was -2.54% (inactive).

With `CS(=O)c1ccc(-c2nc(-c3ccc(F)cc3)c(-c3ccncc3)[nH]2)cc1` (stereo unspecified), the activity change, negative = inhibition is -85.1% (active) and -89.6% (active).

Consider `C/C=C/C/C=C/CCC(=O)[C@H]1O[C@H]1C(N)=O`, for which the activity change, negative = inhibition was 20.9% (inactive).

For `Nc1nc2c(nc(Br)n2[C@@H]2O[C@@H]3COP(=O)(O)O[C@H]3[C@H]2O)c(=O)[nH]1`, the activity change, negative = inhibition was 7.36% (inactive).

With `COc1cc2oc3cc(OC)c(OC)c(CC=C(C)C)c3c(=O)c2c(O)c1CC=C(C)C`, the activity change, negative = inhibition is 7.82% (inactive).

Consider `CC(C)(O)CC[C@@H](O)[C@](C)(O)C1CC[C@@]2(O)C3=CC(=O)C4C[C@@H](O)[C@@H](O)C[C@]4(C)C3CC[C@]12C` (stereo partly specified), for which the activity change, negative = inhibition is 12.6% (inactive).

Regarding `CC(O)CCCCn1c(=O)c2c(ncn2C)n(C)c1=O` (stereo unspecified), the activity change, negative = inhibition was -6.61% (inactive).

With `CCC[C@H](NC(=O)[C@@H]1[C@H]2CCC[C@H]2CN1C(=O)[C@@H](NC(=O)[C@@H](NC(=O)c1cnccn1)C1CCCCC1)C(C)(C)C)C(=O)C(=O)NC1CC1`, the activity change, negative = inhibition was -72.4% (active).

In the case of `Nc1nccc(Oc2ccc(NC(=O)c3c[nH]cc(-c4ccc(F)cc4)c3=O)cc2F)c1Cl`, the activity change, negative = inhibition was -76.8% (active).

Turning to `C#C[C@]1(O)CCC2C3CCc4cc(OC)ccc4C3CC[C@@]21C` (stereo partly specified), the activity change, negative = inhibition was 7.57% (inactive).

For the compound `CCOc1cc2ncc(C#N)c(Nc3ccc(F)c(Cl)c3)c2cc1NC(=O)/C=C/CN(C)C`, the activity change, negative = inhibition is -84.3% (active).

With `CC#CC1(O)CCC2C3CCC4=CC(=O)CCC4=C3C(c3ccc(N(C)C)cc3)CC21C` (stereo unspecified), the activity change, negative = inhibition was 32.4% (inactive).

As for `Clc1cccc(C=NC=Nc2cccc(Cl)c2)c1`, the activity change, negative = inhibition was -3.22% (inactive).

On to `COc1ccc(C[C@H](NC(=O)[C@H](C)NC(=O)CN2CCOCC2)C(=O)N[C@@H](Cc2ccccc2)C(=O)[C@]2(C)CO2)cc1`, for which the activity change, negative = inhibition is -76% (active).

In the case of `Cc1c[nH]c2ccccc12`, the activity change, negative = inhibition is -2.35% (inactive).

For the compound `COC(=O)c1cc(OC)c2c(c1-c1c(C(=O)OC)cc(OC)c3c1OCO3)OCO2`, the activity change, negative = inhibition was 11.4% (inactive).

Consider `COc1ccc(Nc2ccn(-c3ccccc3)n2)cc1`, for which the activity change, negative = inhibition was 404% (inactive).

On to `NC1(C(=O)N[C@@H](CCO)c2ccc(Cl)cc2)CCN(c2ncnc3[nH]ccc23)CC1`, for which the activity change, negative = inhibition was 9.43% (inactive).

In the case of `CCCCCCCC/C=C/CCCCCCCC(=O)NC(CO)Cc1ccc(O)cc1` (stereo unspecified), the activity change, negative = inhibition is 6.19% (inactive).

Turning to `CCOc1ccccc1O[C@H](c1ccccc1)[C@H]1CNCCO1` (racemic), the activity change, negative = inhibition was 8.34% (inactive).

Take `CC(C)(S)C(=O)N[C@@H](CS)C(=O)O`: the activity change, negative = inhibition is -3.42% (inactive).

Turning to `Cc1cc(-c2ncc(CC(=O)Nc3ccc(-c4cnccn4)cn3)cc2C)ccn1`, the activity change, negative = inhibition is 5% (inactive).

For the compound `CO[C@H]1C=CO[C@@]2(C)Oc3c(C)c(O)c4c(O)c(c5c(c4c3C2=O)NC2(CCN(CC(C)C)CC2)N=5)=NC(=O)/C(C)=C\C=C/[C@H](C)[C@H](O)[C@@H](C)[C@@H](O)[C@@H](C)[C@H](OC(C)=O)[C@@H]1C`, the activity change, negative = inhibition was -31.1% (inactive).

Regarding `COC(=O)N[C@H](C(=O)N1CC2(CC2)C[C@H]1c1ncc(-c2ccc3c(c2)C(F)(F)c2cc(-c4ccc5nc([C@@H]6[C@H]7CC[C@H](C7)N6C(=O)[C@@H](NC(=O)OC)C(C)C)[nH]c5c4)ccc2-3)[nH]1)C(C)C`, the activity change, negative = inhibition was -11.8% (inactive).

Regarding `COc1cc(OC)c(NC(=O)Nc2cc(C)on2)cc1Cl`, the activity change, negative = inhibition is 4.07% (inactive) and 26.1% (inactive).

For `CCCCCCCCCCCCCCCCCCCCCC(=O)Nc1ccn([C@@H]2O[C@H](CO)[C@@H](O)[C@@H]2O)c(=O)n1`, the activity change, negative = inhibition was 8.14% (inactive).

Regarding `CCCCCCCCO`, the activity change, negative = inhibition was 2.72% (inactive).

`CC(C)CC(NC(=O)OCC1c2ccccc2-c2ccccc21)C(=O)O` (stereo unspecified): the activity change, negative = inhibition was -4.74% (inactive).

In the case of `CC(=O)[C@H]1CCC2C3CC=C4C[C@@H](O)CC[C@]4(C)C3CC[C@@]21C` (stereo partly specified), the activity change, negative = inhibition was 1.09% (inactive).

Take `COC(=O)c1ccc2c(C(=Nc3ccc(N(C)C(=O)CN4CCN(C)CC4)cc3)c3ccccc3)c(O)[nH]c2c1`: the activity change, negative = inhibition is -75.7% (active).

For `CC(C)NC[C@@H](O)c1ccc(NS(C)(=O)=O)cc1`, the activity change, negative = inhibition is 2.38% (inactive).

Take `COc1ccc(C(=O)/C=C/c2ccccc2)cc1`: the activity change, negative = inhibition is 157% (inactive).

For `[O-][NH2+]c1ccc(O)c2ncccc12`, the activity change, negative = inhibition is -71.9% (active) and -84.8% (active).

Consider `Cc1cc(OCc2nnc(SC3CCCC3)n2-c2cccnc2)ccc1-c1ccc(S(C)(=O)=O)cc1`, for which the activity change, negative = inhibition is -79.2% (active).

As to `COC(=O)c1csc(C(=O)c2c[nH]c3ccccc23)n1`, the activity change, negative = inhibition is 5.76% (inactive).

On to `COc1ccc2c(c1)OCC(Cc1ccc(O)c(OC)c1)C2=O` (stereo unspecified), for which the activity change, negative = inhibition was -0.0941% (inactive).

With `CO/N=C(\N)c1ccc(-c2ccc(-c3ccc(/C(N)=N/OC)cc3)o2)cc1`, the activity change, negative = inhibition was 86.4% (inactive).

On to `CCCCS(=N)(=O)CC[C@H](N)C(=O)O` (stereo partly specified), for which the activity change, negative = inhibition was 0.306% (inactive).

`COc1ccc(-c2coc3c(O)c(O)c(OC)cc3c2=O)cc1`: the activity change, negative = inhibition is 77.9% (inactive).

As for `COc1ccc(Cl)cc1NC(=O)Nc1cc(C)nc2ccccc12`, the activity change, negative = inhibition was -81.5% (active) and -81.1% (active).

Consider `OC[C@@]1(O)OC[C@@H](O)[C@@H](O)[C@@H]1O`, for which the activity change, negative = inhibition is 7.13% (inactive).

On to `O=C(/C=C/c1cccc(S(=O)(=O)Nc2ccccc2)c1)NO`, for which the activity change, negative = inhibition is -80.9% (active).

Consider `COC12CC(COC(=O)c3cncc(Br)c3)CN(C)C1Cc1cn(C)c3cccc2c13` (stereo unspecified), for which the activity change, negative = inhibition is 13.7% (inactive).

As for `O=C(O)c1ccc2nc(-c3cc(Cl)cc(Cl)c3)oc2c1`, the activity change, negative = inhibition was 84.3% (inactive).

As for `Cc1cnc(Nc2ccc(OCCN3CCCC3)cc2)nc1Nc1cccc(S(=O)(=O)NC(C)(C)C)c1`, the activity change, negative = inhibition is -95.9% (active).

On to `CN1[C@@H]2CC(OC(=O)[C@H](CO)c3ccccc3)C[C@H]1[C@H]1O[C@H]12` (stereo partly specified), for which the activity change, negative = inhibition was 23.8% (inactive).

`COc1cc(OC)cc(OC)c1`: the activity change, negative = inhibition was 10% (inactive).

Consider `N[C@@H](C(=O)O)[C@@H](OCc1ccccc1)C(=O)O` (racemic), for which the activity change, negative = inhibition is 8.74% (inactive).

`Cc1cc(O)c(C=O)c2c1C(=O)Oc1c(C)c(O)c3c(c1O2)C(O)OC3=O` (stereo unspecified): the activity change, negative = inhibition is -75.6% (active).

Consider `Cc1cc(C#N)cc(C)c1Oc1nc(Nc2ccc(C#N)cc2)nc(N)c1Br`, for which the activity change, negative = inhibition was -89.7% (active).

With `O[n+]1ccccc1[S-].O[n+]1ccccc1[S-].[Zn+2]`, the activity change, negative = inhibition is -66.7% (inactive).

For the compound `COc1cc(N2CCC(N3CCN(C)CC3)CC2)ccc1Nc1ncnc(Nc2ccccc2S(=O)(=O)C(C)C)n1`, the activity change, negative = inhibition was -35.3% (inactive).

In the case of `O=c1[nH]cnc2nc[nH]c12`, the activity change, negative = inhibition is 7.14% (inactive).

Turning to `O=C(Nc1ncc(SCCN2CCCC2)s1)[C@]1(c2ccc(S(=O)(=O)C3CC3)cc2)C[C@H]1C1CCCCC1`, the activity change, negative = inhibition is -76.3% (active) and -62.6% (inactive).

For `CCNC(=O)[C@@H]1CCCN1C(=O)[C@H](CCCN=C(N)N)NC(=O)[C@H](CC(C)C)NC(=O)[C@@H](COC(C)(C)C)NC(=O)[C@H](Cc1ccc(O)cc1)NC(=O)[C@H](CO)NC(=O)[C@H](Cc1c[nH]c2ccccc12)NC(=O)[C@H](Cc1cnc[nH]1)NC(=O)C1CCC(=O)N1` (stereo partly specified), the activity change, negative = inhibition is 9.62% (inactive).

Consider `Nc1c(Br)cc(Br)cc1CNC1CCC(O)CC1` (stereo unspecified), for which the activity change, negative = inhibition was 2.89% (inactive) and 3.02% (inactive).

For `COc1ccc(S(=O)(=O)Nc2nnc(CC(C)C)s2)cc1`, the activity change, negative = inhibition is 16.5% (inactive).

For the compound `CN(C)CC/C=C1/c2ccccc2COc2ccccc21`, the activity change, negative = inhibition was -63.2% (inactive) and 23.5% (inactive) and 10.1% (inactive).

On to `CCN(CC)CCNC(=O)c1ccc(I)cc1`, for which the activity change, negative = inhibition is 11.1% (inactive).

Regarding `C[C@H](CCC(=O)O)[C@@H]1CC[C@H]2[C@@H]3CC[C@@H]4C[C@H](O)CC[C@]4(C)[C@H]3CC[C@@]21C`, the activity change, negative = inhibition was 11.8% (inactive).

With `CCCCC(C)(C)[C@H](O)/C=C/[C@H]1[C@H](O)CC(=O)[C@@H]1C/C=C\CCCC(=O)O`, the activity change, negative = inhibition is 16.3% (inactive).

In the case of `c1ccc(CNc2ncnc3nc[nH]c23)cc1`, the activity change, negative = inhibition was 9.71% (inactive) and 7.45% (inactive).

Turning to `O=C(NCc1ccccc1)c1csc(Nc2ccncn2)n1`, the activity change, negative = inhibition is -56.6% (inactive).

Take `NC1=NCN([C@H]2C[C@@H](O)[C@@H](CO)O2)C(=O)N1`: the activity change, negative = inhibition was 13.9% (inactive).

As for `O=C(O)c1cc(=O)c2cccc(O)c2[nH]1`, the activity change, negative = inhibition is -75.2% (active).

Regarding `CCOC(=O)CCNc1cc(N2CCc3ccccc3CC2)nc(-c2ccccn2)n1`, the activity change, negative = inhibition is -57.4% (inactive).

As to `COc1ccc(C2(O)CCC(N3CC[C@@H](NC(=O)CNC(=O)c4cccc(C(F)(F)F)c4)C3)CC2)cn1` (stereo partly specified), the activity change, negative = inhibition is 4.89% (inactive).

Turning to `C[C@@H](O)CNC(C)(C)CC(=O)N[C@@H]1CCc2ccccc2N(Cc2ccc(-c3ccccc3-c3nn[nH]n3)cc2)C1=O`, the activity change, negative = inhibition was 8.07% (inactive).

For `COc1cccc2c1C(=O)c1c(O)c3c(c(O)c1C2=O)CC(O)(C(=O)CO)CC3OC1CC(N)C(O)C(C)O1` (stereo unspecified), the activity change, negative = inhibition was -89.5% (active).

`CCCCCCCCCCCCCC[C@@H](O)[C@@H](O)[C@@H](N)CO`: the activity change, negative = inhibition is 24.8% (inactive).
